TDP1 inh – qHTS Assay for Inhibitors of Tyrosyl-DNA Phosphodiesterase (TDP1); Tyrosyl-DNA phosphodiesterase 1 (Homo sapiens), Q9NUW8; recombinant TDP1, AlphaScreen DNA substrate cleavage; Potency, µM (doses to about 130 µM), without a hit: at the highest dose activity change, negative = inhibition, most hits filed as inhibitors; actives 0.28% (n = 350,000); note: nearly all actives have a fitted effect of over 40% in size
Target sequence (Q9NUW8 whole entry, looked up): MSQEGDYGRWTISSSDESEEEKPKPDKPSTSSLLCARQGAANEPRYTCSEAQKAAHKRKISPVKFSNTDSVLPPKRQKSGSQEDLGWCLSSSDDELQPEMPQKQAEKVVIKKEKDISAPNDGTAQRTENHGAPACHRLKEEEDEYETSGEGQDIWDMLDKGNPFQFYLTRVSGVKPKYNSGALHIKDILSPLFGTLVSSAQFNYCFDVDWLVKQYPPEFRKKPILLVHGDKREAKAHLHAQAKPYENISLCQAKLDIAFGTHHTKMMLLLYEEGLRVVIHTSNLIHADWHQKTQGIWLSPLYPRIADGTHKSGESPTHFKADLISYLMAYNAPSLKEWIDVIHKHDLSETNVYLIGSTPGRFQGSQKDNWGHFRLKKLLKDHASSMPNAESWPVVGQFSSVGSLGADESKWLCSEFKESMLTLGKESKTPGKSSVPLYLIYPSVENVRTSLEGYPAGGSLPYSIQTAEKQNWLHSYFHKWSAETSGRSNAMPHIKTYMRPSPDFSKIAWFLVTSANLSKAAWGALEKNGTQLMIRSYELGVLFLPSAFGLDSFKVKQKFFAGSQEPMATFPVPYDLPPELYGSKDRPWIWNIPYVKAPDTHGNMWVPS
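Signal: AlphaScreen proximity between streptavidin donor and anti-FITC acceptor beads on intact substrate. Reaction: Tdp1 1 nM, substrate 15 nM final, 5 min RT after 15 min compound preincubation.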
TDP1 cell noCPT – qHTS for Inhibitors of human tyrosyl-DNA phosphodiesterase 1 (TDP1): qHTS in cells in absence of CPT | DT40 Tdp1-/- hTDP1 cells, no CPT, ATP luminescence, 48 h | Potency, µM (top dose mostly 46.2 µM), without a hit: top-dose activity change, negative = growth inhibition, actives largely listed as inhibitors | actives 15% (n = 420,000) | AID 686978, 2013; note: nearly all actives have a fitted effect of over 55% in size
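Chicken DT40 Tdp1-/- cells stably complemented with human TDP1 were seeded at 400 cells/well with DMSO in place of 20 nM camptothecin. After compound pinning, cells grew at least 48 hr at 37 °C; viability read by CellTiter-Glo luminescence.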
VDR inh – Inhibitors of the vitamin D receptor (VDR): qHTS; Potency, µM, for the others: max response, negative = inhibition, most hits filed as inhibitors; VDR-SRC2-3 peptide fluorescence polarization, 2 h; Vitamin D3 receptor (Homo sapiens), P11473; AID 504847, 2011; actives 0.93% (n = 400,000)
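FP read-out; VDR + SRC2-3 coactivator peptide; 23 nl compound by pintool; 2 h RT incubation; reagents held at 4 deg C, protected from light.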
GCN5L2 inh – qHTS Assay for Inhibitors of GCN5L2; GCN5L2 HAT assay, ThioGlo1 CoA-SH fluorescence; Histone acetyltransferase KAT2A (Homo sapiens), Q92830; actives 0.21% (n = 390,000); Potency, µM (series often up to 58.9 µM), without a hit: at the highest dose activity change, negative = inhibition, actives largely listed as inhibitors; AID 504327, 2011
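Free CoA generated was detected with ThioGlo1 (50uM) fluorescence at Ex340nm/Em540nm, read immediately and after 20 min at room temperature. Enzyme, 20 nM in HEPES pH 7.5 buffer, saw compounds 15 min before adding 75uM H3(1-25) peptide and 70uM acetyl-CoA.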
DT40 TDP1 CPT – qHTS for Inhibitors of human tyrosyl-DNA phosphodiesterase 1 (TDP1): qHTS in cells in presence of CPT; chicken DT40 Tdp1-/-;hTDP1 cells + 20 nM CPT, ATP luminescence, 48 h; Potency, µM (doses to about 46.2 µM), without a hit: top-dose activity change, negative = growth inhibition, hits mostly inhibitors; actives 12% (n = 420,000); AID 686979, 2013; note: nearly all actives have a fitted effect of over 55% in size
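Chicken DT40 Tdp1-/- cells complemented with human TDP1, 400 cells/well, exposed to compounds plus 20 nM camptothecin for at least 48 h at 37 C; viability read as ATP content by CellTiter-Glo luminescence.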
PLK1 PBD inh – qHTS for Inhibitors of PLK1-PDB (polo-like kinase 1 - polo-box domain): Primary Screen. Plk1 PBD binding of FITC phosphopeptide, fluorescence polarization. Serine/threonine-protein kinase PLK1 (Homo sapiens), P53350. actives 2.8% (n = 360,000). Potency, µM, without a hit: max response, negative = inhibition, usual class: inhibitors; note: series mostly up to about 57 µM; nearly all actives have a fitted effect of over 65% in size
* hit, by the source's call; u = inconclusive; x = no result given; [ ] = another dose, or the depositor's remark. Shown are actives, neighbours in structure and some others; about 18% of the full set was active somewhere. Calls come from the whole dose curve; as a rule, active = well fitted curve in the direction sought with a large enough effect; inconclusive = small, poorly fitted or top-dose-only effect, or another doubt; inactive = no such curve, though single readings can be large; an effect the other way counts as inactive or inconclusive. % is set by controls: 0 for no effect and ±100 for the full control effect; potency is the fitted concentration of half-maximal effect.

SMILES	TDP1 inh	TDP1 cell noCPT	VDR inh	GCN5L2 inh	DT40 TDP1 CPT	PLK1 PBD inh
CCCCN(CC)CCCNC(=O)c1cc2c(=O)[nH]c3ccccc3c2n1C	0%	u	7%	-4%	u	x
COc1ccc(/C=C/C(=O)C23CC4CC(CC(C4)C2)C3)cc1CN1CCOCC1	7%	18µM*	-27%	0%	u	-12%
NC(=S)N=Nc1c(O)n(CCCl)c2ccc(Br)cc12	3%	23µM*	-2%	-6%	16µM*	-4%
Cc1ccc(C(=O)C[n+]2cc(Br)cc(Br)c2)cc1[N+](=O)[O-]	-5%	u	-7%	-5%	-25%	-22%
COc1ccc(Cl)cc1NC(=O)CN1C(=O)C(C)(C)c2cc(S(=O)(=O)N3CCCCC3)ccc21	3%	u	-6%	-5%	u	x
COc1cccc(N2CCN(c3c4c(nc5ncnn35)CCC4)CC2)c1	5%	16µM*	16%	-3%	u	0%
CCOC(=O)c1cccc(NC(=O)C(C)n2c(C)c3cnn(-c4ccccc4)c(=O)c3c2C)c1 (configuration not stated)	0%	-24%	0%	-4%	u	x
CC(C)(C)c1ccc(C(=O)N2CCN(CCNC(=O)C(=O)NCc3ccc(Cl)cc3)CC2)cc1	7%	21µM*	-9%	-20%	15µM*	-8%
COc1ccc(CCN2CC(C(=O)OCC(=O)c3c(N)n(CC(C)C)c(=O)n(C)c3=O)CC2=O)cc1OC (configuration not stated)	x	13µM*	x	x	21µM*	-13%
CN1CCN(S(=O)(=O)c2ccc(NC(=S)NC(=O)c3ccccc3)cc2)CC1	5%	-22%	-2%	-9%	-11%	27µM*
Cc1cccc(NC(=O)CSc2nc3ccc(NC(=O)COc4ccc(Cl)cc4)cc3s2)c1	-1%	6.5µM*	-7%	-6%	7.3µM*	x
Cc1cccc(NC(=O)Cc2csc(COc3cccc(C)c3)n2)c1	-3%	-21%	9%	-12%	-22%	x
O=C(NCc1ccccc1F)Nc1ccc([N+](=O)[O-])cc1	0%	26µM*	-3%	-13%	u	0%
O=c1[nH]nc(-c2n[nH]c(=O)o2)o1	x	u	8%	x	u	-4%
CC(=O)N1c2ccc(S(=O)(=O)N3CCN(c4cc(Cl)ccc4C)CC3)cc2CC1C (configuration not stated)	4%	u	18%	5%	u	x
Cc1onc(-c2c(F)cccc2Cl)c1C(=O)Nc1nnc(C(F)(F)F)s1	3%	15µM*	0%	-2%	12µM*	-15%
COc1ccc(C(=O)C2CCCN(C(=O)C3=CCCC3)C2)c(C)c1 (configuration not stated)	1%	23µM*	-6%	-7%	u	-9%
CCn1ccnc1CN(C)C(=O)c1cc(COc2ccccc2SC)on1	5%[56.1 µM]	-29%	7%	-15%	u	-10%
CCOc1ccccc1OC(=O)CN1C(=O)c2ccccc2C1=O	x	6%	4%	u	1%	-15%
Cc1ccc(-c2cc(C(F)(F)F)n3nc(C(=O)Nc4ccc(Cl)c(C(F)(F)F)c4)cc3n2)cc1	3%	0%	9%	-8%	-8%	x
CC(C)C[C@H]1CN=C(Nc2ccccc2)N1CCCCc1ccccc1	x	u	-19%	-1%	26µM*	2%
CC1CCCCN1S(=O)(=O)c1ccc(C(=O)Nc2nnc(-c3ccccn3)o2)cc1 (configuration not stated)	7%	u	-10%	-6%	-23%	-8%
CCOC(=O)c1c(NC(=O)c2ccccc2)sc2c1CCc1ccccc1-2	0%	u	71µM*	-26%	u	6.7µM*
CCNc1nc(NCc2ccco2)c2ccccc2n1	x	11µM*	x	x	11µM*	x
CC(=O)N1CCN(C(=O)c2[nH]c(C(F)(F)F)nc2-c2ccccc2)CC1	x	-13%	x	x	-4%	-2%
SMILES	TDP1 inh	TDP1 cell noCPT	VDR inh	GCN5L2 inh	DT40 TDP1 CPT	PLK1 PBD inh
COC(=O)C1=C(CS(=O)(=O)c2ccc(C)cc2C)NC(=O)NC1c1ccc(C)cc1 (configuration not stated)	1%	-3%	-16%	0%	-1%	x
CC(C)C(=O)N1CCCC1(C)C(=O)Nc1cccc(Oc2ccccc2)c1 (configuration not stated)	x	u	x	x	u	-5%
CC(=O)NS(=O)(=O)c1ccc(NC(=O)c2ccc(Cl)cc2[N+](=O)[O-])cc1	3%	6%	20%	0%	6%	-7%
Cc1cccc(NC(=O)Cn2c(=O)n(Cc3ccc4c(c3)OCO4)c(=O)c3ccccc32)c1	-4%	u	-1%	-2%	u	x
CCc1ccccc1NC(=O)CSc1nc2ncccc2o1	1%	-15%	3%	-1%	-9%	x
CSc1cccc(NC(=O)OC2CCCCCCCCCCC2)c1	-1%	21µM*	-25%	-31%	u	-6%
CC1COc2ccccc2N1C(=O)c1ccccc1Cl (configuration not stated)	x	u	-1%	17%	-3%	-26%
O=C(c1cccc(S(=O)(=O)N2CCCC2)c1)N1CCCC(C(F)(F)F)C1 (configuration not stated)	3%	-17%	11%	0%	-21%	0%
CC(C)(C)CC(C)(C)N=C1Nc2cc(Cl)c(Cl)cc2NC12C[C@H]1CCC(=O)N3CC[C@@H](C2)[C@@H]13 (some centres not stated)	x	u	2%	x	u	-4%
COc1ccc(NS(=O)(=O)c2cc(NC(=O)Cc3c(F)cccc3Cl)ccc2OC)cc1	1%	u	-17%	-6%	u	-4%

Bioassay records deposited in PubChem by National Center for Advancing Translational Sciences (NCATS).
